A selection: hits, their analogues and other compounds. The true share with any hit is near 2.9%.
PLC-beta3 inh: human PLC-beta3 inhibitors, primary screen, biochemical, fluorescence; Purified PLC-beta3, fluorogenic substrate; AID 720704, 2013; inhibition, % at 12.2 µM; 1-phosphatidylinositol 4,5-bisphosphate phosphodiesterase beta-3 (Homo sapiens), Q01970; 370,000 tested, 0.18% active; in the data active = inhibition above about 11%
ADAM17 inh: ADAM17 inhibitors, primary screen, biochemical, QFRET | Disintegrin and metalloproteinase domain-containing protein 17 (Homo sapiens), P78536 | recombinant ADAM17, EDANS/DABCYL FRET peptide cleavage | inhibition, % at 6.95 µM | 370,000 tested, 0.83% active;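 active = inhibition above the mean of compounds lying between control limits plus 3 SD, set per campaign, cut at about 8.5% in these data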
proKLK7 act: proKLK7 zymogen activators, primary screen, biochemical, fluorescence intensity. Kallikrein-7 (Homo sapiens), P49862. purified proKLK7, EDANS-DABCYL substrate fluorescence; 100% is mature enzyme control, 0% vehicle. activation, % at 7 µM. 370,000 tested, 0.9% active. AID 652039, 2013;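 active = activation above the mean of all tested compounds plus 3 SD, computed per campaign excluding outliers beyond control limits, cut at about 13% in these data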
PLCg1 inh: PLC-gamma1 enzyme inhibitors, primary screen, biochemical, fluorescence, purified enzyme; 370,000 tested, 0.84% active; AID 720700, 2013; fluorogenic substrate; 1-phosphatidylinositol 4,5-bisphosphate phosphodiesterase gamma-1 (Homo sapiens), P19174; inhibition, % at 12.2 µM; in the data active = inhibition above about 9.5%
ADAM10 inh: human ADAM10 inhibitors, primary screen, biochemical, QFRET, HTS. Disintegrin and metalloproteinase domain-containing protein 10 (Homo sapiens), O14672. recombinant ADAM10, EDANS/DABCYL FRET peptide cleavage, 3 h. inhibition, % at 7 µM. 370,000 tested, 0.62% active;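 active = inhibition above a per-campaign cutoff equal to the mean of compounds falling between control-based bounds plus 3 SD, cut at about 20% in these data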
ADAM10 ctr: ADAM10 inhibitors, counter-screen for ADAM17 exosite inhibitor project, biochemical, FRET, human ADAM10. 2,900 tested, 47% active. recombinant ADAM10, EDANS/DABCYL FRET peptide cleavage, 3 h. AID 743256, 2014. inhibition, % at 6.95 µM. shares compounds with ADAM17 inh;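 active = mean inhibition over the triplicate runs exceeds the activity threshold set in the earlier primary screen, cut at about 20% in these data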
ADAM17 confirm: ADAM17 inhibitors, hit retest, confirmation, biochemical, QFRET peptide cleavage; shares compounds with ADAM17 inh; recombinant ADAM17, EDANS/DABCYL QFRET peptide cleavage; inhibition, % at 6.95 µM; 2,900 tested, 65% active; AID 743257, 2014;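 active = mean inhibition across replicates above the hit cutoff set in the primary screen, cut at about 8.5% in these data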
Large screens that a line does not name were inactive (follow-up assays come after a bar, where shown).

O=[N+]([O-])c1ccc(-c2cnc(SC(c3ccccc3)c3ccccc3)[nH]2)cc1	ADAM17 inh 10.0 | ADAM10 ctr 33 | ADAM17 confirm 14
O=C(c1cc(COc2c(F)cccc2F)on1)N1CCC(c2ccccc2Cl)C1 (stereo not given)	ADAM17 inh 9.5 | ADAM10 ctr inactive | ADAM17 confirm 11
CC(C)c1ccccc1NC(=O)C1CCCN(C(=O)c2ccc(Cl)cc2)C1 (stereo not given)	none
Cc1cccc(/C=N/n2c(-c3ccncc3)n[nH]c2=S)c1	ADAM17 inh 11 | ADAM10 ctr inactive | ADAM17 confirm inactive
CCOc1ccc(S(=O)(=O)Nc2ccc(F)cc2)c(C)c1C	ADAM17 inh 9.5 | ADAM10 ctr inactive | ADAM17 confirm 12.0
CC12CCC(C(=O)NC(c3ccccc3)c3ccccc3)(OC1=O)C2(C)C (stereo not given)	ADAM17 inh 9.1 | ADAM10 ctr inactive | ADAM17 confirm inactive
Cc1cc(C)cc(OCC(=O)OCC(=O)c2c(N)n(C)c(=O)n(C)c2=O)c1	none
O=C(CC(c1ccccc1)c1ccccc1)Nc1ccc2c(c1)OCCO2	ADAM17 inh 12.5 | ADAM10 ctr inactive | ADAM17 confirm 14.1
CCOC(=O)[C@]12CCCC=C1N(Cc1cccc3ccccc13)C(=O)[C@H](CC(=O)NCc1cccc3ccccc13)C2	ADAM17 inh 10.8 | ADAM10 ctr inactive | ADAM17 confirm inactive
CC(C)c1cccc(-c2csc(C(O)c3ccc(F)c(F)c3)n2)c1 (stereo not given)	ADAM17 inh 11 | ADAM10 ctr 24 | ADAM17 confirm 15
COc1ccc(CN2C[C@]3(C=C4CCCCC4n4c(=O)n(-c5ccccc5)c(=O)n43)N(C(=O)OCc3ccccc3)C2=NC(=O)c2ccccc2)c(OC)c1 (stereo not given in full)	none
COc1ccc(COC(=O)C2CCN(S(=O)(=O)c3ccc(OC)c(OC)c3)CC2)cc1	ADAM17 inh 9.7 | ADAM10 ctr 30 | ADAM17 confirm 17
NC(=O)Nc1cccc2ccccc12	none
CC(=O)Nc1ccc(C(=O)CSc2nccc(=O)[nH]2)cc1	none
CC12CCC(=O)N1C(C(=O)Nc1ccc(S(=O)(=O)N3CCCCC3)cc1)CS2 (stereo not given)	none
C[C@H](NC(=O)c1nc[nH]c1C(=O)N[C@@H](Cc1ccccc1)C(=O)OCc1ccccc1)C(=O)OCc1ccccc1	ADAM17 inh 11 | ADAM10 ctr 33 | ADAM17 confirm 19
O=S(=O)(NCCC(c1ccc(F)cc1)c1ccco1)c1ccccc1 (stereo not given)	ADAM17 inh 13 | ADAM10 ctr inactive | ADAM17 confirm 11
CCOC(=O)[C@@]12CN(C(=O)OC(C)(C)C)CC=C1N(Cc1ccc(OC)cc1)C(=O)[C@H]2CC(=O)NCC12CC3CC(CC(C3)C1)C2	none
COc1ccc(-c2nc(NC(=O)C3CC(=O)N(Cc4ccco4)C3)sc2C)cc1 (stereo not given)	ADAM17 inh 9.1 | ADAM10 ctr inactive | ADAM17 confirm inactive
O=C(CN1c2ccccc2Sc2ccccc21)N/N=C/c1ccc([N+](=O)[O-])cc1	ADAM17 inh 12.5 | ADAM10 ctr 29.1 | ADAM17 confirm 17.1
COC(=O)c1ccc(COC(=O)CNC(=O)c2ccc(-c3ccccc3)cc2)cc1	none
COc1ccc(N2CCN(C(=O)CCC(=O)N3CCOc4ccc(Cl)cc43)CC2)cc1	ADAM17 inh 11.3 | ADAM10 ctr 29.0 | ADAM17 confirm inactive
Cc1cccc(-n2c(N)c(C(=O)NCCN3CCOCC3)c3nc4ccccc4nc32)c1	none
Cc1ccc(C2CC(c3ccc(Br)cc3)=NN2C(=O)CSC2=NN3CCCC(=O)N=C3S2)cc1 (stereo not given)	none
Nc1nc(C(c2ccccc2)c2ccccc2)cs1	ADAM17 inh 8.7 | ADAM10 ctr inactive | ADAM17 confirm inactive
COC(=O)[C@]12C[C@H](CC(=O)NCc3ccc(C)o3)C(=O)N(CCc3ccc(OC)c(OC)c3)C1=C[C@H](C(C)(C)C)O[C@@H]2C	none
Cc1ccc(COc2coc(CN3CCN(C(=O)c4ccco4)CC3)cc2=O)cc1	none
CC(=O)c1ccccc1OCC(O)CN1CCN(C(c2ccccc2)c2ccccc2)CC1 (stereo not given)	ADAM17 inh 11.2 | ADAM10 ctr inactive | ADAM17 confirm inactive
CCCNC(=O)COC(=O)c1ccc(OCC(=O)Nc2ccccc2OC)c(OC)c1	none
Cc1csc(NC(=O)CSc2ccc([N+](=O)[O-])cn2)n1	ADAM17 inh 8.7 | ADAM10 ctr inactive | ADAM17 confirm inactive
CC(=O)NC(c1cccs1)c1cc([N+](=O)[O-])c2cccnc2c1O (stereo not given)	ADAM17 inh 10.6 | ADAM10 ctr 36.4 | ADAM17 confirm 18.9
COc1ccc(S(=O)(=O)Nc2ccc3c(c2)C(=O)N([C@H](C)CO)C[C@H](C)[C@@H](CN(C)C(=O)Nc2ccc(C(F)(F)F)cc2)OCCCC[C@H](C)O3)cc1	ADAM17 inh 10 | ADAM10 ctr 39 | ADAM17 confirm 21
COc1ccc(C2=NN(C(=O)CSc3nnc(-c4ccccc4F)o3)C(c3ccco3)C2)cc1 (stereo not given)	ADAM17 inh 11 | ADAM10 ctr inactive | ADAM17 confirm inactive
C[C@H](O)[C@@H]1CN2CCc3ccc(N4CCOCC4)cc3[C@@H]2C[C@@H]1N(C)C(=O)c1ccco1	none
COc1cc(NC(=O)c2ccc(S(=O)(=O)N(C)c3ccccc3)cc2)cc(OC)c1	ADAM17 inh 10.3 | ADAM10 ctr 29.8 | ADAM17 confirm 16.8
O=C(NNC(=S)NCc1ccccc1)c1cccc([N+](=O)[O-])c1	ADAM17 inh 13.1 | ADAM10 ctr inactive | ADAM17 confirm inactive
O=[N+]([O-])c1ccccc1CNC1CCCCCC1	none

Screening results as filed in PubChem BioAssay.
